The results in this text go back to PubChem BioAssay.

Assay [1] in a line: inhibitors of TNFa-induced NFkB p65 translocation, primary screen, imaging, HUVEC, MLSMR starter and 10KST1 sets (AID 438;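 active = inhibition above 20% together with a positive visual image hit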;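 also: compound added about 3h40 before a 20 min TNFalpha stimulation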;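 as to inhibition: signal is the nuclear over cytoplasmic p65 intensity ratio per well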). The settings on record: HUVEC TNFa-induced p65 nuclear translocation; cell count: measured here: nuclei count (cytotoxicity indicator), at 2.08 µM; inhibition: at 2 µM, stronger effect = higher value, 0% TNFa-plus-vehicle, 100% no-TNFa wells.
Assay [2] is described as follows: reduction of polyQ htt aggregates in cells – imaging, exon1htt(103Q)mCFP cells, high-content imaging, primary screen (AID 483;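 active = visual image review flags a hit and inhibition of aggregation exceeds 20%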;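 also: compound exposure lasted 3 days before fixation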;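 as to nuclei count: percent of the per-plate median nuclei count of sample wells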). To be noted: exon1htt(103Q)mCFP cell line, aggregate imaging, at 2 µM; inhibition of aggregation: stronger effect = higher value; nuclei count: measured here: cell count, toxicity.
Assay [3] in a line: endothelial E-selectin expression blockers – imaging, HUVEC, immunofluorescence, MLSMR starter and 10KST1 sets, primary screen (AID 487;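 active = visually confirmed hit in the image check and inhibition above 20%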;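 as to inhibition: signal is fraction of cell area covered by stained E-selectin grains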;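 as to nuclei count: 100% = median nuclei count of all wells on the same plate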). The settings on record: HUVEC TNFalpha-induced E-selectin immunofluorescence imaging, at 2 µM; inhibition: stronger effect = higher value; nuclei count: measured here: cell number, toxicity.
In assay [4] the target is Voltage-gated potassium channel subunit beta-2 (Rattus norvegicus) (UniProt P62483). The assay can be described thus: inhibitors of rat Kvbeta2 reductase activity – biochemical, NADPH fluorescence, primary screen (AID 622;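 active = fluorescence slope higher than the sample average by over 3 SD, cut at about -0.22 in these data, passing the limit was not always enough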;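 also: slope of raw intensity against log time taken from 70 to 1610 s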). To be noted: recombinant KvBeta, 4-cyanobenzaldehyde reduction, at 10 µM, stronger effect = higher value.
For assay [5] the target is unchanged. As to the kind of experiment: enhancers of rat Kvbeta2 NADPH turnover – biochemical, NADPH fluorescence, primary screen (AID 623;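 active = NADPH fluorescence slope more negative than the mean of all samples by about 3 SD, 99.7% confidence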;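 also: fluorescence intensity change per second fitted from 20 to 320 s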). To be noted: Recombinant KvBeta, NADPH fluorescence decrease slope, 10 min; at 10 µM; stronger effect = lower value.
Assay [6] deals with Alpha-2C adrenergic receptor (Homo sapiens) (UniProt P18825). The assay can be described thus: compounds altering alpha2C-coupled GIRK flux – cell-based, HEK293 alpha2C/GIRK1/2, thallium flux, primary screen (AID 624;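 active = fluorescence slope after compound addition differing from the mean of all screened samples at 99.7% confidence, in either direction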;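 also: slope of fluorescence ratio to pre-addition baseline per second over 15 to 24 s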). The settings on record: thallium flux BTC fluorescence, at 10 µM, actives lie on both sides.
Assay [7] can be described thus: blockers of RIG-like receptor reporter activation – cell-based, Sendai virus stimulus, luciferase, 10K MLSCN set, TLR/RLR signaling modifier project, primary screen (AID 602276;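 active = inhibition at or above 50% at 10 µM; inactive = inhibition below 50%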;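 also: firefly luciferase from ISG56 promoter only with Renilla not read in this screen; 0% = Sendai virus plus DMSO and 100% = medium plus DMSO without virus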). The settings on record: HEK293 RL24 IRF3 luciferase reporter, at 10 µM, stronger effect = higher value.
Assay [8] in a line: TLR3 IRF3 reporter activation blockers – cell-based, poly I:C stimulus, luciferase, 10K MLSCN set, primary screen (AID 602277). To be noted: HEK293-TLR3 RL24 IRF3 luciferase reporter, at 10 µM, stronger effect = higher value.

Structures are written as SMILES. Activity calls are given as the source filed them.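 The calls were made as follows, unless noted: active = inhibition of the reporter signal at or above 50%; inactive = inhibition below 50%.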

The term inhibition denotes the change of the read-out against control, counted positive when it falls.

Voltage-gated potassium channel subunit beta-2 (Rattus norvegicus), sequence (P62483 whole entry, looked up): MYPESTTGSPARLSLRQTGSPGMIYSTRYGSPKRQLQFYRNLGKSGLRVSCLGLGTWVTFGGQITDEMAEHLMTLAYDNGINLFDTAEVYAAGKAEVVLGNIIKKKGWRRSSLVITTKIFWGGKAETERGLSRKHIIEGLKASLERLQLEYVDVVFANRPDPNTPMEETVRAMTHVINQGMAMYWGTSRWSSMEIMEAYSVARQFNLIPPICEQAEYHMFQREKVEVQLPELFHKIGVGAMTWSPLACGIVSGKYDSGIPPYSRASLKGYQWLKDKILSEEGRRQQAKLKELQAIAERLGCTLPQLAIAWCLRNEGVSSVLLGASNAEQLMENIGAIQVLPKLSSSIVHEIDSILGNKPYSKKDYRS
Alpha-2C adrenergic receptor (Homo sapiens), sequence (P18825 whole entry, looked up): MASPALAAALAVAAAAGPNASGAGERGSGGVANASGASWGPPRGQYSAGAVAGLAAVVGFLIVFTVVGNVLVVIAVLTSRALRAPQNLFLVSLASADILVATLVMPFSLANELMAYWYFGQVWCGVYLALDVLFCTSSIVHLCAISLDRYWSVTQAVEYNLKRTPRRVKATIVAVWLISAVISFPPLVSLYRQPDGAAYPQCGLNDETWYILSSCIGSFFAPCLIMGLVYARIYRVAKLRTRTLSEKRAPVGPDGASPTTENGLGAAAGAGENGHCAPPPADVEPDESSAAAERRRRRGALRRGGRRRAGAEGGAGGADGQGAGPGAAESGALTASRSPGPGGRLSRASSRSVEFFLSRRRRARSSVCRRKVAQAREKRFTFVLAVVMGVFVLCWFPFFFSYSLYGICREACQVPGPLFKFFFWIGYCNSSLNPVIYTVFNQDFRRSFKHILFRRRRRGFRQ

Turning to `CCOC(=O)N1CCN(c2cc(=O)n(-c3cccc(Br)c3)c(=O)[nH]2)CC1`, the cell count in assay [1] worked out at 532. Further, the inhibition was -10.1% (inactive) in assay [1], -13.2% (inactive) in assay [3], -10.2% (inactive) in assay [7] and 15.4% (inactive) in assay [8]. For the same compound, in assay [2], the inhibition of aggregation was 0.9% (inactive). The nuclei count in assay [2] worked out at 55.8%; in assay [3], 89.5%. The fluorescence slope in assay [4] was -0.564 (inactive). In addition, the NADPH fluorescence slope in assay [5] is -2e-05 (inactive). Moreover, the slope in assay [6] is 0.00721 (inactive).
Take `CC(C)(NC(=O)N1CCCC1)c1cccc(C(C)(C)NC(=O)N2CCCC2)c1`: the cell count in assay [1] amounted to 366. Also, the inhibition in assay [1] was -1.8% (inactive); in assay [3], 21.6% (inactive); in assay [7], 11.4% (inactive); in assay [8], 30.1% (inactive). The inhibition of aggregation in assay [2] is 34.8% (active). Also, the figures for the nuclei count in assay [2] and in assay [3] were 92.3% and 83.8%, respectively. In addition, in assay [4], the fluorescence slope is -0.381 (inactive). In assay [5], the NADPH fluorescence slope is 3e-05 (inactive). In addition, the slope in assay [6] is 0.00445 (inactive).
As for `CC(=O)NS(=O)(=O)c1ccc(NC(=O)c2ccccc2F)cc1`, the cell count in assay [1] came out at 515. Further, the inhibition in assay [1] was -3.9% (inactive); in assay [3], 31.9% (inactive); in assay [7], 6.18% (inactive); in assay [8], 8.62% (inactive). Moreover, the inhibition of aggregation in assay [2] was 23.5% (inactive). Moreover, the values for the nuclei count in assay [2] and in assay [3] were 90.4% and 90.8%, respectively. Moreover, in assay [4], the fluorescence slope is -0.383 (inactive). The NADPH fluorescence slope in assay [5] was -3.8e-05 (inactive). Besides, in assay [6], the slope is 0.00586 (inactive).
As for `Cc1cccc2cc(COC(=O)C(C)(C)C)c(=O)[nH]c12`, in assay [1], the cell count was determined as 364. The inhibition in assay [1] was 5.1% (inactive); in assay [3], 14.2% (inactive); in assay [7] it was 10.9% (inactive); in assay [8] it was 22.5% (inactive). In addition, the inhibition of aggregation in assay [2] is 2.3% (inactive). In addition, the nuclei count was determined as 102% in assay [2] and 89.1% in assay [3]. Also, in assay [4], the fluorescence slope is -0.471 (inactive). In assay [5], the NADPH fluorescence slope is 3.7e-06 (inactive). Besides, the slope in assay [6] is 0.0027 (inactive).
`COc1ccc(OC)c(NC(=O)CS(=O)(=O)Cc2nc(-c3ccccc3C)oc2C)c1`: in assay [1], the cell count stood at 676. Also, the inhibition in assay [1] is 1.1% (inactive); in assay [3] it was -17.6% (inactive); in assay [7], 7.59% (inactive); in assay [8], 31.4% (inactive). Further, in assay [2], the inhibition of aggregation was -17.4% (inactive). The nuclei count in assay [2] was 97.7%; in assay [3] it was 110%. Also, the fluorescence slope in assay [4] was -0.587 (inactive). Besides, the NADPH fluorescence slope in assay [5] was -1.4e-06 (inactive). In addition, in assay [6], the slope is 0.00717 (inactive).
As to `COC(=O)c1cc(OC)c(OC)cc1NC(=O)CCC1CCCC1`, the cell count in assay [1] worked out at 452. In addition, the inhibition in assay [1] was 3.7% (inactive); in assay [3], -78.6% (inactive); in assay [7], 12.6% (inactive); in assay [8], 22.5% (inactive). In addition, the inhibition of aggregation in assay [2] is 14.1% (inactive). Further, the nuclei count is 104% in assay [2] and 101% in assay [3]. The fluorescence slope in assay [4] is -0.637 (inactive). Besides, the NADPH fluorescence slope in assay [5] was -1e-05 (inactive). The slope in assay [6] was 0.00682 (inactive).
In the case of `O=C(NC1=NCCS1)c1nc(-c2ccccc2)n(-c2ccccc2)n1`, in assay [1], the cell count is 495. In addition, the inhibition in assay [1] was 4.7% (inactive); in assay [3] it was -60.7% (inactive); in assay [7], 8.38% (inactive); in assay [8], 11.1% (inactive). Besides, the inhibition of aggregation in assay [2] is 1% (inactive). Besides, the nuclei count in assay [2] worked out at 109%; in assay [3], 113%. For the same compound, the fluorescence slope in assay [4] was -0.405 (inactive). The NADPH fluorescence slope in assay [5] was -4.9e-05 (inactive). Besides, the slope in assay [6] was 0.00535 (inactive).
On to `Nc1nc2n(n1)C(c1cccc(Br)c1)CC(c1ccccc1)N2` (centres undefined), for which, in assay [1], the cell count was found to be 645. Besides, the inhibition in assay [1] was 13.8% (inactive); in assay [3] it was -39.6% (inactive); in assay [7], 13.2% (inactive); in assay [8], 37% (inactive). For the same compound, in assay [2], the inhibition of aggregation was -26.4% (inactive). In addition, the nuclei count in assay [2] was 114%; in assay [3], 111%. Also, the fluorescence slope in assay [4] is -0.59 (inactive). In addition, the NADPH fluorescence slope in assay [5] was 9.1e-06 (inactive). Also, the slope in assay [6] was 0.00794 (inactive).
Consider `Cn1nc(C(=O)N2CCOCC2)c2ccccc2c1=O`, for which, in assay [1], the cell count is 321. Besides, the inhibition in assay [1] is 5.2% (inactive); in assay [3], -79.4% (inactive); in assay [7] it was 9.89% (inactive); in assay [8] it was 32% (inactive). Further, the inhibition of aggregation in assay [2] was 12.2% (inactive). Besides, the results for the nuclei count in assay [2] and in assay [3] were 109% and 130%, respectively. Moreover, in assay [4], the fluorescence slope was -0.43 (inactive). For the same compound, the NADPH fluorescence slope in assay [5] was -3.1e-05 (inactive). For the same compound, the slope in assay [6] was 0.00337 (inactive).
For `CC1CN(S(=O)(=O)c2ccc(Cl)c(C(F)(F)F)c2)CC(C)O1` (centres undefined), the cell count in assay [1] turned out to be 390. The inhibition was 6.1% (inactive) in assay [1], 0.5% (inactive) in assay [3], 7.15% (inactive) in assay [7] and 0.275% (inactive) in assay [8]. In assay [2], the inhibition of aggregation is -1.4% (inactive). Further, the values for the nuclei count in assay [2] and in assay [3] were 105% and 110%, respectively. In addition, in assay [4], the fluorescence slope was -0.31 (inactive). Also, the NADPH fluorescence slope in assay [5] is -4e-05 (inactive). Besides, in assay [6], the slope was 0.0059 (inactive).
For `COC(=O)c1ccc(NC(=O)CN2CCN(c3ccc(Cl)cc3)CC2)cc1`, the cell count in assay [1] amounted to 355. Also, the inhibition is -11.2% (inactive) in assay [1], 8.1% (inactive) in assay [3], 20.2% (inactive) in assay [7] and 21.5% (inactive) in assay [8]. Besides, the inhibition of aggregation in assay [2] was 12.9% (inactive). The results for the nuclei count in assay [2] and in assay [3] were 101% and 91.5%, respectively. In addition, the fluorescence slope in assay [4] was -0.571 (inactive). For the same compound, the NADPH fluorescence slope in assay [5] was 1.7e-05 (inactive). The slope in assay [6] was 0.00455 (inactive).
Consider `CC(=O)c1ccc(-n2nnnc2SCC(=O)N2CCc3ccccc3C2)cc1`, for which the cell count in assay [1] was 434. Further, the inhibition in assay [1] is -12.9% (inactive); in assay [3], 0% (inactive); in assay [7], 2.55% (inactive); in assay [8] it was 5.8% (inactive). Moreover, the inhibition of aggregation in assay [2] was 12.1% (inactive). Further, the nuclei count in assay [2] amounted to 104%; in assay [3] it was 93.6%. For the same compound, in assay [4], the fluorescence slope was -0.51 (inactive). For the same compound, the NADPH fluorescence slope in assay [5] was 2.1e-05 (inactive). In addition, in assay [6], the slope was 0.0053 (inactive).
As for `COc1ccc(C2CC(c3ccco3)n3ncnc3N2)cc1` (centres undefined), the cell count in assay [1] came to 458. The inhibition was 6% (inactive) in assay [1], -21.1% (inactive) in assay [3], 9.66% (inactive) in assay [7] and 39.2% (inactive) in assay [8]. Moreover, the inhibition of aggregation in assay [2] is -19.3% (inactive). Further, the nuclei count in assay [2] amounted to 59.7%; in assay [3], 96.4%. Moreover, the fluorescence slope in assay [4] was -0.4 (inactive). Moreover, the NADPH fluorescence slope in assay [5] was -6.8e-05 (inactive). Also, in assay [6], the slope is 0.00517 (inactive).
In the case of `O=C(C1CCCO1)N1CCN(Cc2nc3ccccc3c(=O)[nH]2)CC1` (centres undefined), in assay [1], the cell count is 583. Also, the inhibition is 6.8% (inactive) in assay [1], -6.3% (inactive) in assay [3], 0.729% (inactive) in assay [7] and 31% (inactive) in assay [8]. The inhibition of aggregation in assay [2] is 14% (inactive). Further, the values for the nuclei count in assay [2] and in assay [3] were 125% and 104%, respectively. The fluorescence slope in assay [4] is -0.421 (inactive). Further, the NADPH fluorescence slope in assay [5] is 2.2e-05 (inactive). Further, the slope in assay [6] is 0.00673 (inactive).
